Inconclusive results are not listed. Calls of active or inactive are those of the source. How the source made its calls: active means hit-call score of the fitted dose curve at least 0.9, where 1 is the maximum; inconclusive means response in the unintended direction; inactive means score below 0.9.
These molecules were tested against Estrogen receptor (Homo sapiens) (UniProt P03372) (assay: ERF_US_NR_hESR1: Eurofins (ERF) Nuclear Receptor (NR) Cell Based Protein-Protein Interaction LeadHunter Assay for human Estrogen Receptor alpha (ERa) Agonism).
Sequence of Estrogen receptor (Homo sapiens) (P03372 whole entry, looked up): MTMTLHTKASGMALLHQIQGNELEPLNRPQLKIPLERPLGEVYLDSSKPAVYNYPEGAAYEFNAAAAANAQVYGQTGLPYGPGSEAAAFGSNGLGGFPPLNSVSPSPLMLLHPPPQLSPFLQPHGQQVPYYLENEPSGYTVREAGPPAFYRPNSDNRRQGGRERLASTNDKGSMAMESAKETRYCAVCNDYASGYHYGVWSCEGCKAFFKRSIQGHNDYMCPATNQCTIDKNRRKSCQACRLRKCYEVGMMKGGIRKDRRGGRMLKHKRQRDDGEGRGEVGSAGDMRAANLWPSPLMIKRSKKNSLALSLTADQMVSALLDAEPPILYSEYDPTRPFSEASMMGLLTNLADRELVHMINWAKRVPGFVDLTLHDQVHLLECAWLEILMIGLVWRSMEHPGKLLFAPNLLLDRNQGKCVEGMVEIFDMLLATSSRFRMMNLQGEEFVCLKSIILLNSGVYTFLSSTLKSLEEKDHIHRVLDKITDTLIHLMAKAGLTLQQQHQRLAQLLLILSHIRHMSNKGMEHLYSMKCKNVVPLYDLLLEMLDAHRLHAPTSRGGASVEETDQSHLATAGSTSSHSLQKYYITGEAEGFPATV
Description: ERF_US_NR_hESR1 is a cell-based, single-readout assay that uses extracted gene-proteins in a cell-line assay. Measurements were taken 5 hours after chemical dosing in a 384-well plate. See ERalpha Human Estrogen NHR Cell Based Agonist Protein-Protein Interaction Assay, DiscoverX.ERF_US_NR_hESR1 is an assay component calculated from the ERF_US_NR_hESR1 assay. It is designed to […].Data from the assay component ERF_US_NR_hESR1 was analyzed at the assay endpoint, ERF_US_NR_hESR1, in the positive analysis fitting direction relative to DMSO as the negative control and baseline of activity. Using a type of binding reporter, gain-of-signal activity can be used to understand changes in binding as they relate to gene ESR1. To generalize the intended target to other relatable targets, this assay endpoint is annotated to the nuclear receptor intended target family, where the subfamily is steroid.
Cells were seeded in a total volume of 20 uL into white walled, 384-well microplates and incubated at 37C overnight prior to testing. Briefly, intermediate dilution of sample stocks was performed to generate 5X sample in assay buffer. 5 uL of 5X sample was added to cells and incubated at37C for 300 minutes. Final assay vehicle concentration was 1%. The results are expressed as a percent efficacy of the control ligand.
With `NS(=O)(=O)C(F)(F)C(F)(F)C(F)(F)C(F)(F)C(F)(F)C(F)(F)C(F)(F)C(F)(F)F` the outcome was “inactive”.
With `OCC(F)(F)OC(F)(F)C(F)(F)OC(F)(F)C(F)(F)OC(F)(F)CO` the outcome was “inactive”.
`OCC(F)(F)OC(F)(F)C(F)(F)OC(F)(F)C(F)(F)OC(F)(F)F` was tested, and the AC50 was 19.5 µM (active).

Source: PubChem BioAssay AID2284375 (EPA ToxCast)
